# High-throughput results from PubChem.
# The list is not random: actives were taken first. Their share in the collection is about 22%.
# Shiga toxin inh: blocks Shiga toxin action in Vero cells; 290,000 tested, 9.2% active; Vero cells, Shiga toxin protein synthesis inhibition reporter; inhibition, % at 38.7 µM; AID 2315; in the data active = inhibition mostly above about 28%, no sharp cut-off; inactive = mostly below about 43%; also: 0% is about no effect
# LmPK inhibitor: blocks Leishmania mexicana pyruvate kinase activity; purified LmPK, Kinase-Glo ATP luminescence, 1 h; Potency, µM (titrated, usually from 57.5 µM), for inactives: top-dose activity change, negative = inhibition, usual class: inhibitors; 290,000 tested, 0.37% active; also: potency is read from the fitted curve at half-maximal effect; % is scaled to controls: 0 for no effect and ±100 for the full control effect
# Target sequence (Q27686 whole entry, looked up): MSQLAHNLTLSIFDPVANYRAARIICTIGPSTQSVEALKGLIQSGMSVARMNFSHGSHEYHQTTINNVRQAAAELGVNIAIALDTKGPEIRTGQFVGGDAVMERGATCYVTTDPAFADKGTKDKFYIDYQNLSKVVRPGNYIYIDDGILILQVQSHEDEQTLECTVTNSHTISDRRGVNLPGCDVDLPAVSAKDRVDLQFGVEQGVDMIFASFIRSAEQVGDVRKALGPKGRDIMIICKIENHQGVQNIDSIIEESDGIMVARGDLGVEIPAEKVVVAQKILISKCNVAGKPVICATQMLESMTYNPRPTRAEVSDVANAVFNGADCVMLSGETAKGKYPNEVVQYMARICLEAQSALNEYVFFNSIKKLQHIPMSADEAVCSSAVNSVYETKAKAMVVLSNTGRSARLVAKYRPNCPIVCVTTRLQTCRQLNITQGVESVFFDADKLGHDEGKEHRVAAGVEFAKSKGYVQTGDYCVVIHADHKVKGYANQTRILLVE
#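 qHTS format; LmPK 0.1 nM; substrates PEP 0.5 mM and ADP 0.1 mM. One-hour room-temperature incubation, then coupled luciferase luminescence; 0.5 nM enzyme wells mark activation.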
# Pf growth 48h: P. falciparum growth inhibition at 48 hours (one generation) | AID 504832 | P. falciparum luciferase growth in erythrocytes, 48 h | Potency, µM (highest dose often 28.7 µM), for the others: at the highest dose activity change, negative = inhibition, hits mostly inhibitors | 310,000 tested, 5.9% active; also: potency is read from the fitted curve at half-maximal effect; % is scaled to controls: 0 for no effect and ±100 for the full control effect
#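 A one-generation exposure of luciferase-tagged malaria parasites in RPMI 1640/Albumax erythrocyte culture, 37 C and 5% CO2. Inhibition is inferred from decreased luminescence after adding detection reagent.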
# Pf growth 96h: inhibits malaria parasite growth, 96 h | AID 504834 | 320,000 tested, 6.9% active | P. falciparum luciferase reporter growth, 96 h | Potency, µM (doses to about 28.7 µM), for the others: top-dose activity change, negative = inhibition, most hits filed as inhibitors; also: potency is read from the fitted curve at half-maximal effect; % is scaled to controls: 0 for no effect and ±100 for the full control effect
#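 P. falciparum expressing integrated firefly luciferase grown in erythrocytes (2% hematocrit, 0.05% parasitemia final) with compounds for 96 hours at 37 C, 5% CO2. Growth inhibition read as loss of luminescence after adding luciferase detection reagent.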
# Cycloheximide cs: counter-screen hit for Shiga toxin inhibitors, cycloheximide | 300,000 tested, 12% active | max response, % | AID 2314 | cell reporter, cycloheximide protein synthesis inhibition counterscreen; in the data active = max response mostly above about 13%, no sharp cut-off; inactive = mostly below about 14%; also: read at 38.3 µM for the half of the compounds with a filed dose; 0% is about no effect
# Active calls of the source: *; i = inactive; ? = inconclusive; . = no result shown; [ ] = remark or other dose. Unless noted, calls follow the shape of the dose curve; as a rule, active = well fitted inhibition curve with a large enough effect; inconclusive = small, poorly fitted or top-dose-only effect, or another doubt; inactive = no such curve, though single readings can be large or run the other way.
SMILES,Shiga toxin inh,LmPK inhibitor,Pf growth 48h,Pf growth 96h,Cycloheximide cs
O=c1[nH]c2cc3c(cc2cc1CN(Cc1cccs1)Cc1nnnn1Cc1ccco1)OCCO3,12,16%,?,12µM*,-4
c1ccc(CSc2nnnn2-c2ccc3c(c2)OCCO3)nc1,43,10%,26%,9%,21*
Cc1cc(NCCCN(C)C)n2c(nc3ccccc32)c1C#N,-3,2%,6%[0.00184 µM],12%,-3
Clc1ccc(OCCSc2ncccn2)cc1,117*,1%,195%,?,55*
Cc1ccc(NC(=O)COC(=O)C2CC2)c(Br)c1,62*,-2%,0%,35%,40*
COc1cc(/C=C(/NC(=O)c2ccccc2)C(=O)Nc2ccc(O)cc2)c([N+](=O)[O-])cc1OC,-4,1%,1%,10µM*,0
CC1CCN(S(=O)(=O)c2cccc(C(=O)Nc3ccccc3)c2)CC1,-10,-8%,?,2.6µM*,-2
c1ccc(Cn2c(-c3cncs3)nc3ccccc32)cc1,47,-3%,16%,.,60*
CC1CCN(CCCNC(=O)c2coc3nc4ccccc4nc23)CC1,-4,?,?,38%,2
COc1cccc(CN2CC(C(=O)N(C)CC3CCOCC3)CCC2=O)c1 (configuration not stated),41,-13%,10%,18%,7
COC(=O)c1ccccc1NCC(=O)c1ccc(OC)cc1,34,-10%,-10%,?,12
CS(=O)(=O)N(CC(=O)Nc1ccccc1Sc1ccccc1)c1cccc(Br)c1,-5,10%,13µM*,?,-3
CCCCCCCC1=Cc2ccccc2C(C(C(C)=O)C(=O)OC)N1C(=O)OC (configuration not stated),.,-1%[11.5 µM],.,.,.
Cc1ccccc1NC(=O)/C(=C/c1ccco1)c1ccccc1,-3,5%,.,?,2
O=C(NCc1ccco1)c1cccn2c(=O)c3cc4ccccc4cc3nc12,6,2%,.,?,29*
COc1ccc(N2CCN(CC(=O)Nc3nc(C)cs3)CC2)cc1,-14,3%,-4%,i,-1
CC(C)(C)C(=O)NC(=S)Nc1ccccc1C(=O)Nc1ccccc1,-9,4%,1%,13%,-1
O=C(Nc1nc(-c2ccccc2)ns1)c1cccs1,68*,-15%,67%,.,28*
O=C(Nc1ccc2c(c1)OCO2)c1cncc(Br)c1,66*,-5%,210%,?,32*
O=C(N/N=C/c1cccc(Oc2ccccc2)c1)c1cc[n+]([O-])cc1,13,2%,25%,30%,2
CC[C@H](C)[C@H](NC(=O)[C@H](CC(C)C)NC(=O)[C@@H](N)CO)C(=O)NCC(=O)N[C@@H](CCCN=C(N)N)C(=O)N[C@@H](CC(C)C)C(=O)O,-6,.,.,.,-7
COc1c(Cl)cc(Cl)cc1C(=O)Nc1ccc(CN2CCOCC2)cc1,-1,-3%,21%,57%,3
CN(C1(C)CCS(=O)(=O)C1)S(=O)(=O)c1ccc2ccccc2c1 (configuration not stated),.,.,0%,3%,.
CCc1ccccc1NC(=O)C1CCCN(c2ncnc3onc(-c4ccc(F)cc4)c23)C1 (configuration not stated),2,9%,?,?,-5
COc1cc(C(CCN2CCCCC2)c2c(OC)cc(OC)c3c2OC(=O)CC3c2ccc(N(C)C)cc2)cc(OC)c1OC (configuration not stated),-9,.,.,.,4
SMILES,Shiga toxin inh,LmPK inhibitor,Pf growth 48h,Pf growth 96h,Cycloheximide cs
COc1ccccc1CNC(=O)c1ccccc1NC(=O)C1=C(C)OCCS1,12,-13%,?,-55%,7
O=C(NC(=S)NCc1ccccc1)c1cccc([N+](=O)[O-])c1,-7,-2%,0%,116%,1
COc1ccc2cc3cc(C(=O)Nc4ccc5c(c4)OCO5)oc3nc2c1,-4,3%,?,?,9
O=C(CSc1n[nH]c(=O)n1Cc1ccco1)c1ccc2c(c1)OCCO2,88*,-2%,21%,46%,40*
COc1cc(/C=C(\NC(=O)c2cc(OC)c(OC)c(OC)c2)C(=O)NC(C(=O)O)c2ccccc2)cc(OC)c1OC (configuration not stated),-8,-6%,0%,13µM*,10
CN(CC(=O)Nc1ccc(F)c(F)c1F)C1CCCCC1,-7,6%,.,69%,-8
CS(=O)(=O)NN1C(=O)c2ccccc2NC1c1ccccc1F (configuration not stated),25,0%,38%,0%,0
CCOC(=O)/C=C/C(=O)Nc1ccc(-c2nnc3n2CCCCC3)cc1,-2,-1%,?,0.33µM*,-5
COc1ccccc1CNC(=O)CCCC(=O)n1ncc2cc(C)ccc21,-5,-4%,21%,-4%,0
COCCn1nnnc1C(c1cccs1)N1CCN(c2cccc(C(F)(F)F)c2)CC1 (configuration not stated),-17,5%,?,.,-2
CCOc1ccc(Oc2ccc(NS(=O)(=O)c3cc(C(=O)O)ccc3Cl)cc2)cc1,.,.,-1%,-14%,.
CCN(CC)CCOc1ccc(Br)cc1,15,-7%,4%,2.6µM*,-2
Fc1ccc(N2CCN(Cc3cn[nH]c3-c3ccccc3)CC2)cc1,21,2%,?,1%,0
COc1ccccc1-n1c(=O)oc2ccc(Cl)cc2c1=O,86*,-5%,?,-27%,59*
COc1ccc(NC(=O)C(=O)c2cn(CC(=O)N3CCCC3)c3ccccc23)c(OC)c1,35,2%,7%,17%,-1
NNC(=O)c1ccc(COc2ccc3ccccc3c2)o1,34*,5%,-6%,?,19*
CCS(=O)(=O)N1Cc2ccccc2CC1C(=O)Nc1cccc(OC)c1 (configuration not stated),124*,-1%,3%,?,24*
COc1cc(CN(C)Cc2ccccc2)cc(OC)c1O,-13,7%,1%,.,-1
COC(=O)Cn1ncc2c3ccccc3n(Cc3ccccc3)c2c1=O,8,0%,?,5.2µM*,-1
CCC1CCCCN1C(=O)CSc1nc2ncccc2[nH]1 (configuration not stated),10,8%,2%,0%,3
O=C(C1CCC(CNS(=O)(=O)c2cccc3cccnc23)CC1)N1CCCC1 (configuration not stated),14,1%,-2%,13µM*,-3
O=C(Nc1ccccc1)c1cccn(Cc2ccccc2)c1=O,98*,-2%,0%,357%,34*
O=C(/C=C\NCC(=O)c1ccccc1)c1ccc2ccccc2c1,52*,-2%,3%,37%,12*
CN1C(=O)/C(=C/c2ccc(-c3ccccc3[N+](=O)[O-])o2)SC1=Nc1ccc(Cl)c(C(=O)O)c1,-6,-2%,5%,?,-2
Nc1nc(CSCCO)nc(Nc2ccc(F)cc2)n1,-3,1%,33%,59%,25*
CC(C)N(C(=O)CSc1nnc(NC(=O)C2CCC2)s1)C(C)C,-11,-7%,6.6µM*,?,5
O=C(O)Cc1csc(NC(=O)c2ccco2)n1,-2,-8%,16%,.,7
COc1ccc(CCNc2ncnc3cc(OC)c(OC)cc23)cc1OC,-13,4%,13µM*,-16%,-2
